The list is not random: actives were taken first. Their share in the collection is about 11%.
HCV inh: HCV inhibition; Huh7.5.1 HCVcc-Cre infection, luciferase reporter, 44 h; Potency, µM (titrated, usually from 41.8 µM), hits mostly inhibitors; 340,000 tested, 3.4% active; AID 651820
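HCVcc-Cre virus at an moi near 0.5 was added right after compound to cells cultured 4 h from seeding (1,000 cells/well). Luciferase activity was determined 44 h later, 15 min after substrate addition at RT.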
VACV mCherry inh: inhibitors of vaccinia virus infection (mCherry reporter signal); Potency, µM (top dose mostly 36.5 µM), most hits filed as inhibitors; Vaccinia virus mCherry reporter infection, fluorescence; 310,000 tested, 0.63% active; AID 720579; calls by dose curve; tested in A549 cells; note: nearly all actives have a fitted effect of over 35% in size
Pf growth 48h: P. falciparum growth inhibition at 48 hours (one generation) | Potency, µM (series often up to 28.7 µM), actives largely listed as inhibitors | P. falciparum luciferase growth in erythrocytes, 48 h | 310,000 tested, 5.9% active | AID 504832
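Luminescence readout; reporter = integrated firefly luciferase in P. falciparum. RBC culture at 2% hematocrit, 0.1% parasitemia final, 37 C/5% CO2; decreased signal taken as growth inhibition.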
Pf growth 96h: P. falciparum growth inhibition at 96 hour, primary screen for plastid delayed-death inhibitors. P. falciparum luciferase reporter growth, 96 h. Potency, µM (top dose mostly 28.7 µM), hits mostly inhibitors. 320,000 tested, 6.9% active
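Infected RBCs, 2% Hct / 0.05% parasitemia final; luciferase-reporter P. falciparum; cpd 96 h, 37 C, 5% CO2; luciferase detection reagent; luminescence.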
NS1 function inh: influenza NS1 inhibition | Potency, µM (doses to about 46.1 µM) | 270,000 tested, 0.4% active; calls by dose curve; note: actives are rising curves; nearly all actives have a fitted effect of over 50% in size
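Compounds were scored for reversing the slow growth caused by influenza A NS1 in S. cerevisiae, measured by optical density at 600 nm. Assay medium contained 2% galactose at pH 6.0; NS1-free yeast of the same strain were the positive control.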
VACV Venus inh: inhibitors of vaccinia virus (Venus reporter); Vaccinia virus Venus reporter expression, fluorescence; Potency, µM (top dose mostly 36.5 µM), usual class: inhibitors; 330,000 tested, 0.46% active; AID 720580; calls by dose curve; tested in A549 cells; note: nearly all actives have a fitted effect of over 30% in size
Numbers stand for hits; i = inactive; ? = inconclusive; nt = no result shown; ! = repeats disagree; [ ] = dose if it differs, or a comment. Unless noted, calls come from the whole dose curve; as a rule, active = well fitted inhibition curve with a large enough effect; inconclusive = small, poorly fitted or top-dose-only effect, or another doubt; inactive = no such curve, though single readings can be large or run the other way.

SMILES	HCV inh	VACV mCherry inh	Pf growth 48h	Pf growth 96h	NS1 function inh	VACV Venus inh
O=c1c2ccccc2nnn1-c1ccccc1	i	i	nt	nt	nt	i
CC(=O)Nc1ccc2nc(N)sc2c1	i	i	nt	nt	nt	i
Cc1sc2ncnc(N3CCC(C(=O)N(C)CC(=O)Nc4ccccc4Cl)CC3)c2c1C	nt	i	?	?	i	i
O=c1c[n+](CCCC[n+]2cc(=O)o[nH]2)[nH]o1	nt	nt	nt	nt	i	nt
COc1ccc(CCNC(=O)C2CCN(S(=O)(=O)c3ccc4nc5c(c(C(=O)O)c4c3)CCCC5)CC2)cc1OC	i	nt	i	9.3µM	i	nt
CCOC(=O)Cc1nnc(Nc2ccc(C)cc2C)c2ccccc12	i	i	i	4.65µM	i	i
COc1ccc(C)cc1NC(=O)CNC(c1ccccc1)c1ccccc1	?	nt	7.38µM	?	i	nt
O=C(Nc1ccccc1)Nc1cccc(C(F)(F)F)c1	?	i	?	i	nt	i
Cc1cccc(Nc2nnc(-c3ccc(C(=O)N4C[C@H]5C[C@H](C4)c4cccc(=O)n4C5)cc3)c3ccccc23)c1	?	nt	?	3.7µM	i	i
Nc1nonc1-n1nnc(C(=O)N/N=C/c2ccc(Br)cc2)c1-c1ccc2c(c1)OCO2	i	i	0.21µM	0.059µM	i	i
COc1ccc(CCN(C)C(=O)c2cc(S(=O)(=O)NCc3ccccc3)ccc2C)cc1OC	8.9µM	i	i	?	nt	i
COc1ccc(-c2nn(-c3ccccc3)cc2N)cc1	i	i	i	i	nt	i
O=C(COc1ccc(-c2ccccc2)cc1)N/N=C/c1cc(O)ccc1Br	i	i	i	8.3µM	i	?
COc1cc2c(NC3CCN(C)CC3)nc(N3CCCN(C)CC3)nc2cc1OCCCN(C)C	nt	i	nt	nt	nt	?
CCOC(=O)C1(Cc2cccc(Cl)c2)CCCN(C(=O)c2ccc(C)nc2)C1 (configuration not stated)	i	i	i	15µM	i	i
Cc1sc2ncnc(N3CCC(C(=O)N(C)CC(=O)Nc4ccc(Cl)c(C(F)(F)F)c4)CC3)c2c1C	8.9µM	10µM	9.3µM	?	nt	?
Cc1cc(C)n2c(Nc3ccc4c(c3)OCCO4)c(-c3ccc(F)cc3)nc2n1	nt	i	nt	nt	nt	i
N=c1ccn(Cc2ccc(Cl)cc2Cl)cc1	2.8µM	nt	nt	1.5µM	i	?
CCOc1cccc(-c2nn(-c3ccccc3)cc2/C=C(/C#N)C(=O)NCCCn2ccnc2)c1	18µM	?	2.6µM	?	i	?
Nc1nc2ccc([N+](=O)[O-])cc2[nH]1	i	i	?	i	i	i
CCCCCCOC(=O)Cc1c(C)nc(-c2ccccc2)[nH]c1=O	i	nt	2.3µM	?	i	i
Cc1n(Cc2ccccc2)c2cc([N+](=O)[O-])ccc2[n+]1Cc1ccccc1	i	nt	?	?	i	nt
CCN(CC)C(=O)CSc1nc2ccc(NC(=O)CSc3nnc(N)s3)cc2s1	?	nt	?	?	i	i
CN(CCOc1ccc(-c2ccn(S(=O)(=O)c3ccc(Cl)cc3)n2)cc1)c1ccccn1	1.12µM	nt	10.4µM	10.4µM	i	nt
OCC1CCCN(C(=S)NCCc2ccccc2)C1 (configuration not stated)	i	i	i	i	?	i
SMILES	HCV inh	VACV mCherry inh	Pf growth 48h	Pf growth 96h	NS1 function inh	VACV Venus inh
COc1ccc(CCNC(=O)C2CCCN(S(=O)(=O)c3cc(C)ccc3OC)C2)cc1OC (configuration not stated)	i	nt	12µM	5.2µM	i	nt
CC[C@H](C)Cc1cn([C@@H](CCCN=C(N)N)C(=O)NCCCCCCCCCCC(=O)N2CCNCC2)nn1	i	i	4.7µM	?	nt	i
C/C=C(\C)C(=O)N[C@@H](C)CN1C2=NC[C@H](C(C)C)N2C[C@H]1Cc1ccc(OC)cc1	i[8.37 µM]	i	?	i	i	i
O=C(NCCc1cccs1)C12CN(Cc3ccccc3)CC1C(c1cccc([N+](=O)[O-])c1)=NO2 (configuration not stated)	?	?	8.3µM	?	i	i
CC1CCCCN1c1nc(-c2ccncc2)nc2ccccc12 (configuration not stated)	10µM	i	8.28µM	i	i	i
COC(=O)Cn1c2ccc(OC)cc2c2nc3ccccc3nc21	i	nt	i	i	i	nt

Source: PubChem
